Where “and” joins values, the source holds several entries; their conditions need not be identical. Identical values can stand only once. Inconclusive results are not listed. Where a structure was tested more than once in an assay, its records may differ in their call. Calls of active or inactive are those of the source. Calls follow the shape of the dose curve; as a rule, active = well fitted curve in the direction sought with a large enough effect in the repeat runs; inconclusive = weak or mixed curves; inactive = no such curve, though single readings can be large; an effect the other way counts as inactive or inconclusive.
Test system: not listed separately
Assay: Caspase-3/7 induction in HepG2 cells by small molecules, qHTS cell viability counter screen (AID 1346981); also: nearly all actives have a fitted effect of over 30% in size
Details: CellTiter-Fluor fluorescence, 17 h; series mostly up to 92.4 µM
Summary of the method: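 The parent HepG2 line is plated at 2,000 cells per well and rested 5 hr before compound pinning from DMSO stocks. Following a 16-hr treatment at 37 C, a fluorogenic live-cell substrate (CellTiter-Fluor) reports viability after 1 hr.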
Potency is read from the fitted curve at half-maximal effect.

Q: Which Potency does the source give for `CN(C)CCc1c[nH]c2ccccc12` here?
A: inactive

Q: Which Potency does the source give for `CCN(CC)CCN1C(=O)CN=C(c2ccccc2F)c2cc(Cl)ccc21` here?
A: inactive

Q: With `O=C1C(Cl)=C(Cl)C(=O)C(Cl)=C1Cl` as the compound, how does the Potency read?
A: 54.3 µM (active)

Q: For `CCCCCCC[CH2][Sn]([Cl])([Cl])[CH2]CCCCCCC`, which Potency is on record?
A: inactive

Q: With `CCOP(=O)(OCC)Oc1nc(Cl)c(Cl)cc1Cl` as the compound, how does the Potency read?
A: inactive

Q: For `c1ccc(N=NNc2ccccc2)cc1`, which Potency is on record?
A: 28.3 µM (active)

Q: For `C[C@]12Cc3cn[nH]c3C[C@@H]1CC[C@@H]1[C@@H]2CC[C@@]2(C)[C@H]1CC[C@]2(C)O`, which Potency is on record?
A: inactive

Q: With `c1csc(-c2ccc(-c3cccs3)s2)c1` as the compound, how does the Potency read?
A: inactive

Q: With `COc1ccc2c(c1OC)C(=O)O[C@@H]2[C@H]1c2cc3c(cc2CCN1C)OCO3` as the compound, how does the Potency read?
A: 17.1 µM (active)

Q: Which Potency does the source give for `CN1C2CCC(C)(C)C1CC(OC(=O)C(O)(c1cccs1)c1cccs1)C2` (stereo not given) here?
A: inactive

Q: For `CC(C)(C)c1ccc(OP(=O)(Oc2ccccc2)Oc2ccccc2)cc1`, which Potency is on record?
A: inactive

Q: With `C[C@H]1[C@H](c2ccc(Cl)cc2)SC(=O)N1C(=O)NC1CCCCC1` as the compound, how does the Potency read?
A: inactive

Q: With `Clc1ccc(C(c2ccc(Cl)cc2)C(Cl)Cl)cc1` as the compound, how does the Potency read?
A: inactive

Q: Which Potency does the source give for `ClC1=C(Cl)[C@]2(Cl)[C@@H]3[C@H]4C[C@H]([C@@H]5O[C@H]45)[C@@H]3[C@@]1(Cl)C2(Cl)Cl` here?
A: inactive

Q: For `S=C=NCCc1ccccc1`, which Potency is on record?
A: inactive

Q: For `Cc1ccccc1OP(=O)(Oc1ccccc1C)Oc1ccccc1C`, which Potency is on record?
A: inactive

Q: With `O=[N+]([O-])c1cccc2cccc([N+](=O)[O-])c12` as the compound, how does the Potency read?
A: inactive

Q: For `Cc1cc(C2CC2)nc(Nc2ccccc2)n1`, which Potency is on record?
A: inactive

Q: With `c1ccc(Nc2ccc(Nc3ccccc3)cc2)cc1` as the compound, how does the Potency read?
A: inactive

Q: Which Potency does the source give for `CCOP(=O)(Sc1ccccc1)Sc1ccccc1` here?
A: inactive

Biological target: Nuclear receptor subfamily 1 group I member 2 (Homo sapiens) (UniProt O75469)
Sequence (O75469 whole entry, looked up): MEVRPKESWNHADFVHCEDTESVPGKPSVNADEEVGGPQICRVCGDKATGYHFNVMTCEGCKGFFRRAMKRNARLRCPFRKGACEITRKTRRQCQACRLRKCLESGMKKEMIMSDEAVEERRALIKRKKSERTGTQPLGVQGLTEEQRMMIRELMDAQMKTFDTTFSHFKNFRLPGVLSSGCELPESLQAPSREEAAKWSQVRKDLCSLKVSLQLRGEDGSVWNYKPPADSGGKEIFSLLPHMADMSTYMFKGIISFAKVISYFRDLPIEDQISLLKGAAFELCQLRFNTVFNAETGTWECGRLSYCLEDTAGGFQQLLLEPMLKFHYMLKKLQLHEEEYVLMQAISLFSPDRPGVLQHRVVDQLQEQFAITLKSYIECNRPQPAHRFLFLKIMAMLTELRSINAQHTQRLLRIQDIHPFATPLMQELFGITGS
Assay: Human pregnane X receptor (PXR) small molecule agonists, qHTS assay (AID 1346982); also: nearly all actives have a fitted effect of over 35% in size
Details: PXR-Luc HepG2, CYP3A4 luciferase reporter, 24 h; series mostly up to 92.4 µM
Summary of the method: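 After plating in 5% charcoal-stripped FBS and a 5 hr rest, PXR-Luc HepG2 cells received compounds in DMSO. Following 24 hr at 37 C, ONE-Glo was added and light output read.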

Q: For `CN1CCc2cc(Cl)c(O)cc2[C@H]2c3ccccc3CC[C@@H]21`, which Potency is on record?
A: inactive

Q: With `CN(C)CCc1c[nH]c2ccccc12` as the compound, how does the Potency read?
A: inactive

Q: With `CCN(CC)CCN1C(=O)CN=C(c2ccccc2F)c2cc(Cl)ccc21` as the compound, how does the Potency read?
A: 13.3 µM (active)

Q: For `N#Cc1c[nH]cc1-c1cccc2c1OC(F)(F)O2`, which Potency is on record?
A: 27.3 µM (active)

Q: Which Potency does the source give for `O=S1OCC2C(CO1)C1(Cl)C(Cl)=C(Cl)C2(Cl)C1(Cl)Cl` (stereo not given) here?
A: 24.4 µM (active) and inactive

Q: With `O=C1C(Cl)=C(Cl)C(=O)C(Cl)=C1Cl` as the compound, how does the Potency read?
A: 60.9 µM (active) and 61.1 µM (active)

Q: For `CC1=C2C[C@H]3[C@@H](CC=C4C[C@@H](O)CC[C@@]43C)[C@@H]2CC[C@]12O[C@@H]1C[C@H](C)CN[C@H]1[C@H]2C`, which Potency is on record?
A: inactive

Q: With `CO/N=C(\C(=O)OC)c1ccccc1CO/N=C(\C)c1cccc(C(F)(F)F)c1` as the compound, how does the Potency read?
A: 0.686 µM (active)

Q: With `C#CCC1=C(C)C(OC(=O)C2C(C=C(C)C)C2(C)C)CC1=O` (stereo not given) as the compound, how does the Potency read?
A: 10.8 µM (active)

Q: With `CCOP(=O)(OCC)Oc1nc(Cl)c(Cl)cc1Cl` as the compound, how does the Potency read?
A: 54.2 µM (active)

Q: With `CCCC[N+]1(C)CCCC1` (tested in a mixture with another compound) as the compound, how does the Potency read?
A: 69.4 µM (active)

Q: For `c1ccc(N=NNc2ccccc2)cc1`, which Potency is on record?
A: 31.7 µM (active) and 30.6 µM (active)

Q: For `C[C@]12Cc3cn[nH]c3C[C@@H]1CC[C@@H]1[C@@H]2CC[C@@]2(C)[C@H]1CC[C@]2(C)O`, which Potency is on record?
A: 9.44 µM (active)

Q: With `Nc1ccc(N=Nc2ccccc2)cc1` as the compound, how does the Potency read?
A: 27.3 µM (active)

Q: With `c1csc(-c2ccc(-c3cccs3)s2)c1` as the compound, how does the Potency read?
A: 19.3 µM (active)

Q: For `COc1ccc2c(c1OC)C(=O)O[C@@H]2[C@H]1c2cc3c(cc2CCN1C)OCO3`, which Potency is on record?
A: 30.3 µM (active)

Q: With `COP(=O)(OC)Oc1ccc([N+](=O)[O-])cc1` as the compound, how does the Potency read?
A: inactive

Q: With `CC(C)(C)c1ccc(OP(=O)(Oc2ccccc2)Oc2ccccc2)cc1` as the compound, how does the Potency read?
A: 13.8 µM (active)

Q: Which Potency does the source give for `C=Cc1cccc(CCl)c1` here?
A: inactive

Q: Which Potency does the source give for `C[C@H]1[C@H](c2ccc(Cl)cc2)SC(=O)N1C(=O)NC1CCCCC1` here?
A: 6.86 µM (active)

Q: For `Clc1ccc(C(c2ccc(Cl)cc2)C(Cl)Cl)cc1`, which Potency is on record?
A: 19.6 µM (active)

Q: For `ClC1=C(Cl)[C@]2(Cl)[C@@H]3[C@H]4C[C@H]([C@@H]5O[C@H]45)[C@@H]3[C@@]1(Cl)C2(Cl)Cl`, which Potency is on record?
A: 5.44 µM (active)

Q: With `S=C=NCCc1ccccc1` as the compound, how does the Potency read?
A: 54.6 µM (active)

Q: Which Potency does the source give for `Oc1ccc([C@H]2CNCc3c2ccc(O)c3O)cc1O` here?
A: inactive

Q: With `Cc1ccccc1OP(=O)(Oc1ccccc1C)Oc1ccccc1C` as the compound, how does the Potency read?
A: 27.4 µM (active)

Q: Which Potency does the source give for `CCOP(=S)(NC(C)C)Oc1ccccc1C(=O)OC(C)C` (stereo not given) here?
A: 3.06 µM (active)

Q: For `O=[N+]([O-])c1cccc2cccc([N+](=O)[O-])c12`, which Potency is on record?
A: 30.8 µM (active)

Q: With `CCN(CC)Cc1nccn1-c1ccc([N+](=O)[O-])cc1C(=O)c1ccccc1Cl` as the compound, how does the Potency read?
A: 10.6 µM (active)

Q: Which Potency does the source give for `Cc1cc(C2CC2)nc(Nc2ccccc2)n1` here?
A: 54.5 µM (active)

Q: With `FC(F)C(F)(F)OCC(Cn1cncn1)c1ccc(Cl)cc1Cl` (stereo not given) as the compound, how does the Potency read?
A: 27.1 µM (active)

Q: Which Potency does the source give for `Cc1ccc2cc3c(ccc4ccccc43)c3c2c1CC3` here?
A: 6.13 µM (active)

Q: With `CCCCCCCc1ccc(O)cc1` as the compound, how does the Potency read?
A: 61.1 µM (active)

Q: For `CCN(CC)CCc1c[nH]c2ccccc12`, which Potency is on record?
A: inactive

Q: With `c1ccc(Nc2ccc(Nc3ccccc3)cc2)cc1` as the compound, how does the Potency read?
A: 24.2 µM (active)

Q: Which Potency does the source give for `CCOP(=O)(Sc1ccccc1)Sc1ccccc1` here?
A: 34.4 µM (active)

— PubChem BioAssay (Tox21)
